This passage reports growth inhibition results from PubChem BioAssay (NCI).

Assay [1] is described as follows: NCI Yeast Anticancer Drug Screen. Data for the rad50 strain (AID 155).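 Also: 0% = growth of vehicle-only cultures of the same strain.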 The conditions noted are these: S. cerevisiae rad50 strain growth inhibition; at 50.0 µM; active compounds read high. The gist of the method: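 Growth of the mutant yeast was measured after compound exposure and referenced to vehicle-treated cultures.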
The nature of assay [2]: NCI Yeast Anticancer Drug Screen. Data for the mec2-1 strain (AID 157). Particulars: S. cerevisiae mec2-1 strain, at 50.0 µM, active compounds read high. In short, it runs like this: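 Compounds were applied to mec2-1 yeast cells. Their growth was then compared with that of vehicle-treated cultures to give growth inhibition.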
A short description of assay [3]: NCI Yeast Anticancer Drug Screen. Data for the sgs1 mgt1 strain (AID 161).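 Also: 0% = growth of cultures given vehicle only.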 Particulars: S. cerevisiae sgs1 mgt1 strain, at 50.0 µM, active compounds read high. In short, it runs like this: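 Compounds are added to genetically altered yeast, and growth is compared with cultures given vehicle alone to give percent inhibition.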
A short description of assay [4]: NCI Yeast Anticancer Drug Screen. Data for the cln2 rad14 strain (AID 165).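 Also: 0% = growth equal to vehicle treated cultures.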 The conditions noted are these: S. cerevisiae cln2 rad14 strain, at 50.0 µM, active compounds read high. The gist of the method:
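Strain: cln2 rad14 yeast, altered in cell cycle control and DNA damage repair. Read-out: growth inhibition vs vehicle.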

Assay [5] can be described thus: NCI Yeast Anticancer Drug Screen. Data for the bub3 strain (AID 167). The conditions noted are these: S. cerevisiae bub3 mutant strain, at 50.0 µM, active compounds read high. In short, it runs like this: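 Whole-cell yeast assay. The mutant strain was incubated with compounds, and growth inhibition was determined by comparison with vehicle-treated cells.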
Assay [6] is described as follows: NCI Yeast Anticancer Drug Screen. Data for the mlh1 rad18 strain (AID 175). The conditions noted are these: S. cerevisiae mlh1 rad18 strain growth inhibition; at 50.0 µM; active compounds read high. The gist of the method:
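A repair-deficient yeast strain is exposed to test compound, and growth is scored relative to vehicle-treated controls.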

SMILES strings stand for the structures. Where “and” joins values, the source holds several entries; their conditions need not be identical. Equal entries are not always repeated. About 79,000 compounds went through this panel and 15% of them were active in at least one assay; those are over-represented in the sample as a whole. Unmarked numbers belong to inactive results. Calls of active or inactive are those of the source. Rule as the data show it: active = growth inhibition above about 70%; inactive = the rest.

In the case of `COc1ccc(C=C2C(=O)N(C)C(=O)N(C)C2=O)cc1`, the growth inhibition in assay [1] was 4.8%; in assay [2] it was 2.1%; in assay [3], -13.2%; in assay [4] it was 22.3%; in assay [5] it was 28%; in assay [6] it was 36.5%.
Regarding `CC(=O)OC1(c2nccc3ccccc23)CCN(Cc2ccccc2)CC1`, the growth inhibition in assay [1] was 17.8%; in assay [2], 9.45%; in assay [3], 6.8%; in assay [4] it was -8.3%; in assay [5] it was 7.25%; in assay [6] it was 12%.
On to `CC(=O)O.CC(=O)O.CC(=O)O.CC(=O)O.[Cu].[Cu]`, for which the growth inhibition in assay [1] was 36.9%; in assay [2] it was 20.2%; in assay [3] it was 56.5%; in assay [4], -53.6%; in assay [5], 26.9%; in assay [6], 40.8%.
Take `COc1cc2c(cc1OC)C1CC(OC(=O)c3ccccc3)(c3nccc4cc(OC)c(OC)cc34)CCN1CC2` (centres undefined): the growth inhibition was 26.9% in assay [1]; 13.9% in assay [2]; 20.6% in assay [3]; 4.95% in assay [4]; -0.8% in assay [5]; 32.5% in assay [6].
On to `O=C(O)c1ccccc1N=Nc1ccc(N(CCCl)CCCl)cc1`, for which the growth inhibition in assay [1] was 21.6% and 13.4%; in assay [2] it was 14.2% and -11.7%; in assay [3], 3.7% and -2.9%; in assay [4], 10.8% and 20.6%; in assay [5] it was 16.7% and -4.5%; in assay [6], 31.1% and 8.15%.
In the case of `COC(=O)C1C(c2ccc(-c3ccccc3)cc2)N1C1CCCCC1` (centres undefined), the growth inhibition in assay [1] is 7.7%; in assay [2], 19.8%; in assay [3], 2.9%; in assay [4], -2.05%; in assay [5], -4%; in assay [6] it was 1.85%.
As to `CC[n+]1c(-c2ccccc2)c2cc(N)ccc2c2ccc(N)cc21` (tested in a mixture with another compound), the growth inhibition in assay [1] was 98.5% (active); in assay [2], 88.8% (active); in assay [3], 95% (active); in assay [4], 54.5%; in assay [5], 74.9% (active); in assay [6], 85.5% (active).
In the case of `CC(=O)Oc1ccc(C=C(C#N)C#N)cc1`, the growth inhibition is 40.6% in assay [1]; 6.6% in assay [2]; 12.4% in assay [3]; -7.1% in assay [4]; 2.05% in assay [5]; 14.9% in assay [6].
As for `O=[As](O)(O)c1ccccc1`, the growth inhibition in assay [1] was 18.2%; in assay [2] it was -7.1%; in assay [3] it was 4.75%; in assay [4], 4.65%; in assay [5], -38.1%; in assay [6] it was -15.7%.
